# Results published in paper PMC7862700, “An all-to-all approach to the identification of sequence-specific readers for epigenetic DNA modifications on cytosine”.
# How the values were obtained:
# Assay in all cases: DAPPL (digital affinity profiling via proximity ligation, sequencing); 10 mM Tris-HCl pH 7.5, 50 mM NaCl, 1 mM DTT, 4% glycerol, room temperature, 30 min; GST-TFs on glutathione beads, 16-mer random dsDNA library, 0.1% formaldehyde crosslink after washing; high values mean tight binding
# [1] = biological target: T1, FLI1 (Homo sapiens, UniProt Q01543 1-452); conditions: protein: recombinant; tags: N-terminal GST; dsDNA, one strand shown
# T1 sequence: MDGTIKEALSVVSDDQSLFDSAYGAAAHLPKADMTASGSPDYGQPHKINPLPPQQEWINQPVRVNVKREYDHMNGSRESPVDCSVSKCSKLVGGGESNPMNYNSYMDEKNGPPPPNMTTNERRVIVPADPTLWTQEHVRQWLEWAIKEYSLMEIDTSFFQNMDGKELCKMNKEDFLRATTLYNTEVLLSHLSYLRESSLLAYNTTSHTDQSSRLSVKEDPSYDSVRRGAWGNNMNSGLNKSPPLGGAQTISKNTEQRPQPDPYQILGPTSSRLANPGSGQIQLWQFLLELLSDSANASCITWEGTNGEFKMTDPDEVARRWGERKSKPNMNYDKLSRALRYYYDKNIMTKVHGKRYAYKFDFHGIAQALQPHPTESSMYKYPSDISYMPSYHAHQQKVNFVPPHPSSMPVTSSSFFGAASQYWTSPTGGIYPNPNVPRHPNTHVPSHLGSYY
# How it was run: (§1)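 Binding signal is defined as a hexamer's read frequency for one factor over its frequency for the tag-only sample. To obtain reads, GST-fused human transcription factors were expressed in yeast, captured on glutathione beads, barcoded with DNA and pooled with that sample. Pools met 200 nmole of a 16-mer random double-stranded DNA library in Tris/NaCl/DTT/glycerol buffer for 30 min at room temperature before washing, 0.1% formaldehyde crosslinking, proximity ligation (BsaI/T4 ligase, 1 h, 37 °C), PCR and Illumina NextSeq500 sequencing.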
# [2] = biological target: T2, ELK1 (Homo sapiens, UniProt P19419 1-428); conditions: protein: recombinant; tags: N-terminal GST; dsDNA, one strand shown
# T2 sequence: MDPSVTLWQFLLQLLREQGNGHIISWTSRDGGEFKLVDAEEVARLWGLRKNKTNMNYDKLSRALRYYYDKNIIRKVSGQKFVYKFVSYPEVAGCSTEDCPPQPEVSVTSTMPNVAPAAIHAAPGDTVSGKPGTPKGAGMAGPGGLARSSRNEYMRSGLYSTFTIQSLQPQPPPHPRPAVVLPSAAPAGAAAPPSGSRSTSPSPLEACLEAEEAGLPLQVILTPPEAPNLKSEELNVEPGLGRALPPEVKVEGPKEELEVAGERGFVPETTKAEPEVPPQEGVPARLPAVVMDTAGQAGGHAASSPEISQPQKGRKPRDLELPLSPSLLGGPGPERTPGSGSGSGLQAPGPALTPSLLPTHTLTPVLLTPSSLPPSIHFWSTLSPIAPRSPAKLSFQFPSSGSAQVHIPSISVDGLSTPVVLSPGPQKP
# How it was run: as §1
# [3] = biological target: T3, GABPA (Homo sapiens, UniProt Q06546 1-454); conditions: protein: recombinant; tags: N-terminal GST; dsDNA, one strand shown
# T3 sequence: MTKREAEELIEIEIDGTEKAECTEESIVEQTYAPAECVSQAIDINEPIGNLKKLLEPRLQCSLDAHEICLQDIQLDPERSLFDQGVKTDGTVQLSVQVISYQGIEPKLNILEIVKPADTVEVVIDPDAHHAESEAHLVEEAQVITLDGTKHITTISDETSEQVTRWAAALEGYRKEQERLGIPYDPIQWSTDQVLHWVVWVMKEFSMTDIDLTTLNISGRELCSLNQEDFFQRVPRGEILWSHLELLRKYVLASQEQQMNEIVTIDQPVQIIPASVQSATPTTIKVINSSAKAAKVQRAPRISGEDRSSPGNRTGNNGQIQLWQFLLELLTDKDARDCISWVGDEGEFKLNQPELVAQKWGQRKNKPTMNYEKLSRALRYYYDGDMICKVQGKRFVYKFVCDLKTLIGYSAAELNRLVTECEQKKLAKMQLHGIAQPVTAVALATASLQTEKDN
# How it was run: as §1
# [4] = biological target: T4, ERG (Homo sapiens, UniProt P11308 1-479); conditions: protein: recombinant; tags: N-terminal GST; dsDNA, one strand shown
# T4 sequence: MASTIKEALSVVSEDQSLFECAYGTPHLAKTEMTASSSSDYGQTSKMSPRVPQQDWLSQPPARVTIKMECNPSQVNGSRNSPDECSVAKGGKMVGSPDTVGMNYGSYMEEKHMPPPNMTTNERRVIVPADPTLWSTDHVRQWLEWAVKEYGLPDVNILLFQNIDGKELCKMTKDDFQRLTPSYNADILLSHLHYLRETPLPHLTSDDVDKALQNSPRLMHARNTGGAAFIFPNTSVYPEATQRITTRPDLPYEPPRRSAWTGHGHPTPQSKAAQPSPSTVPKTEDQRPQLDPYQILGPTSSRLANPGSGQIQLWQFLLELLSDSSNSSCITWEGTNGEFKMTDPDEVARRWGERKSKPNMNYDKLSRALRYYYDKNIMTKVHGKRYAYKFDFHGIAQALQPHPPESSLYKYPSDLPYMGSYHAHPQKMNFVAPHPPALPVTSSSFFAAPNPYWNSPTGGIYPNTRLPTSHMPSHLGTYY
# How it was run: as §1
# [5] = biological target: ELF1 (Homo sapiens, UniProt P32519 1-619); conditions: protein: recombinant; tags: N-terminal GST; dsDNA, one strand shown
# How it was run: as §1
# [6] = biological target: T5, EHF (Homo sapiens, UniProt Q9NZC4 1-300); conditions: protein: recombinant; tags: N-terminal GST; dsDNA, one strand shown
# T5 sequence: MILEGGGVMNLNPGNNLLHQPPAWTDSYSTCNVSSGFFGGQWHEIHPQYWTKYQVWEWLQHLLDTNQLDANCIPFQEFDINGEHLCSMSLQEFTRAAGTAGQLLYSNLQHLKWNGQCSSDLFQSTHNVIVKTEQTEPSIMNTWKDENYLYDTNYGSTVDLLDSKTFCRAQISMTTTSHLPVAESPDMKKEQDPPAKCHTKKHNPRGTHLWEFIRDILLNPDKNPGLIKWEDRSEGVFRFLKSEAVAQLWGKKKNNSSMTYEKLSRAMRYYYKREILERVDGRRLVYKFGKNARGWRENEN
# How it was run: as §1
# [7] = biological target: SPI1 (Homo sapiens, UniProt P17947 1-270); conditions: protein: recombinant; tags: N-terminal GST; dsDNA, one strand shown
# How it was run: as §1
# [8] = biological target: SPIB (Homo sapiens, UniProt Q01892 1-262); conditions: protein: recombinant; tags: N-terminal GST; dsDNA, one strand shown
# How it was run: as §1
# [9] = biological target: T6, ELK3 (Homo sapiens, UniProt P41970 1-407); conditions: protein: recombinant; tags: N-terminal GST; dsDNA, one strand shown
# T6 sequence: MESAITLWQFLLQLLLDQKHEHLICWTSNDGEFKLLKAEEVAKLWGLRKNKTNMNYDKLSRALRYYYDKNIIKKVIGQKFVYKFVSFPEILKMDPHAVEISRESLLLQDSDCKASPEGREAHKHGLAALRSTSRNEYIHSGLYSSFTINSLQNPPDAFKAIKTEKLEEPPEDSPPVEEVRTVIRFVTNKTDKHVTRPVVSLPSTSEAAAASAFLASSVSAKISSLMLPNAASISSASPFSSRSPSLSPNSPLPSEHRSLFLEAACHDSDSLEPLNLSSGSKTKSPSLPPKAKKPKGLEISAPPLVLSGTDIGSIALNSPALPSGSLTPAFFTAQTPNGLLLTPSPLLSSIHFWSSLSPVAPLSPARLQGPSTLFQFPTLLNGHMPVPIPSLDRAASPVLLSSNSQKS
# How it was run: as §1
# [10] = biological target: T7, FEV (Homo sapiens, UniProt Q99581 1-238); conditions: protein: recombinant; tags: N-terminal GST; dsDNA, one strand shown
# T7 sequence: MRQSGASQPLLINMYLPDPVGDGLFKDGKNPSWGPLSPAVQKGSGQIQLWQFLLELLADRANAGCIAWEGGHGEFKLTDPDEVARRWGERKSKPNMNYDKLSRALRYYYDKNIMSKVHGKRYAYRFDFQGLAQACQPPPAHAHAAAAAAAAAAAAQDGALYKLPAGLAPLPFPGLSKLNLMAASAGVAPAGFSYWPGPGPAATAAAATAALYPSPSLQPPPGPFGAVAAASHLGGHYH
# How it was run: as §1
# [11] = biological target: ETV5 (Homo sapiens, UniProt P41161 1-510); conditions: protein: recombinant; tags: N-terminal GST; dsDNA, one strand shown
# How it was run: as §1
# [12] = biological target: HSF1 (Homo sapiens, UniProt Q00613 1-529); conditions: protein: recombinant; tags: N-terminal GST; chain copies: 3; dsDNA, one strand shown
# How it was run: as §1
# [13] = biological target: T8, SPIC (Homo sapiens, UniProt Q8N5J4 1-248); conditions: protein: recombinant; tags: N-terminal GST; dsDNA, one strand shown
# T8 sequence: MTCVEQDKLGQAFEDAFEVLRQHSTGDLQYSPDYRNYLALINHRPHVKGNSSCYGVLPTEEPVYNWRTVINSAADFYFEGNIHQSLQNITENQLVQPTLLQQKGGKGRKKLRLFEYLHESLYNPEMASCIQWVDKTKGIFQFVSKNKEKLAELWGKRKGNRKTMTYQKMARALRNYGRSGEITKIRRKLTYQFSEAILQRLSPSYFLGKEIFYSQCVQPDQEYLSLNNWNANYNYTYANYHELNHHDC
# How it was run: as §1
# [14] = biological target: ELF4 (Homo sapiens, UniProt Q99607 1-663); conditions: protein: recombinant; tags: N-terminal GST; dsDNA, one strand shown
# How it was run: as §1
# [15] = biological target: T9, ELK4 (Homo sapiens, UniProt P28324-2 1-405); conditions: protein: recombinant; tags: N-terminal GST; dsDNA, one strand shown
# T9 sequence: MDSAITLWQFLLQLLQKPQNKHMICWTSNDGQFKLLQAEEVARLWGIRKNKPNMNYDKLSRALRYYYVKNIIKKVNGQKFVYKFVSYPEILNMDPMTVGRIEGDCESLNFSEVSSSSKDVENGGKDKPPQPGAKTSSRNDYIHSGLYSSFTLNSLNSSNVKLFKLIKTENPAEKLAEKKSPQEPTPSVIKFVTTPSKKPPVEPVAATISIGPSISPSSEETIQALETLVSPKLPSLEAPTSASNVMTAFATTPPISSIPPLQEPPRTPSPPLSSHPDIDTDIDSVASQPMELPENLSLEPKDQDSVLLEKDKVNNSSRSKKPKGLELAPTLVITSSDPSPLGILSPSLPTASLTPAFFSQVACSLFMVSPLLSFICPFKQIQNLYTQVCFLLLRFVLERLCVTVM
# How it was run: as §1
# [16] = biological target: T10, ETV2 (Homo sapiens, UniProt O00321 1-342); conditions: protein: recombinant; tags: N-terminal GST; dsDNA, one strand shown
# T10 sequence: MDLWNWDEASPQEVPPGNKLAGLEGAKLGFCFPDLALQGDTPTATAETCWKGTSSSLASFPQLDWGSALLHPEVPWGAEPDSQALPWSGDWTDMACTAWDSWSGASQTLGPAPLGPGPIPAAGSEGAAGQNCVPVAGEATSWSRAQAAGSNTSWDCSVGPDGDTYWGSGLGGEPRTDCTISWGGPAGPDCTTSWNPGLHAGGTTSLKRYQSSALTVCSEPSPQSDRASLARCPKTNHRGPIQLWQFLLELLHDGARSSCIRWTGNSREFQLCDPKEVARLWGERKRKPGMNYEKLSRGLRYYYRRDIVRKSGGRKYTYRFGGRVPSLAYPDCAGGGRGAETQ
# How it was run: as §1
# [17] = biological target: T11, ELF3 (Homo sapiens, UniProt P78545 1-371); conditions: protein: recombinant; tags: N-terminal GST; dsDNA, one strand shown
# T11 sequence: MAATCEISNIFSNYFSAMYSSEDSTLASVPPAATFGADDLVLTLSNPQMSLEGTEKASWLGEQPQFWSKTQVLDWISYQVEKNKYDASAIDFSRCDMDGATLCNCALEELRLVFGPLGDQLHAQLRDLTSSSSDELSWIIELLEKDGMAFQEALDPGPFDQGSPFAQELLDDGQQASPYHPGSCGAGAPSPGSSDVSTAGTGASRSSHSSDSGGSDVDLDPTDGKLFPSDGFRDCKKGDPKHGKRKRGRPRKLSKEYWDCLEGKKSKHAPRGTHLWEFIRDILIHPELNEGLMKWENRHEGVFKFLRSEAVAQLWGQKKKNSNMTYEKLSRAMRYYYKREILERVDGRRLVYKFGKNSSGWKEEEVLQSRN
# How it was run: as §1
# [18] = biological target: CRX (Homo sapiens, UniProt O43186 1-299); conditions: protein: recombinant; tags: N-terminal GST; dsDNA, one strand shown
# How it was run: as §1
# [19] = biological target: ETV1 (Homo sapiens, UniProt P50549 1-477); conditions: protein: recombinant; tags: N-terminal GST; dsDNA, one strand shown
# How it was run: as §1
# Sequence of ELF1 (P32519 whole entry): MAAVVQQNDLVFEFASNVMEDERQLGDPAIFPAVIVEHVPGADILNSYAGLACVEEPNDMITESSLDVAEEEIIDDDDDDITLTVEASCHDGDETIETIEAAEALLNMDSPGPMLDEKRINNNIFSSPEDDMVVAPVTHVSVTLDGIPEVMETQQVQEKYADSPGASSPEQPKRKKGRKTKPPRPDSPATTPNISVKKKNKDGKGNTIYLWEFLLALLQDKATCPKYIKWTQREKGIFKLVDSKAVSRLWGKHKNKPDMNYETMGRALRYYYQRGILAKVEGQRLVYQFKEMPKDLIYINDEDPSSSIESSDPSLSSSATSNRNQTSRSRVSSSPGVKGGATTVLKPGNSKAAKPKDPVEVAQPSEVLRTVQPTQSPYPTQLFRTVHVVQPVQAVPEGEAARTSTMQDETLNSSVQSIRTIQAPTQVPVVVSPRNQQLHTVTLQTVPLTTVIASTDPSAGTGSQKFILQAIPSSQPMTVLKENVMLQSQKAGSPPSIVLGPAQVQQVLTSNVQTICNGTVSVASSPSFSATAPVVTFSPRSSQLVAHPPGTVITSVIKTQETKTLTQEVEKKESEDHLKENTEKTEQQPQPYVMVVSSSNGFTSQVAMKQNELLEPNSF
# Sequence of HSF1 (Q00613 whole entry): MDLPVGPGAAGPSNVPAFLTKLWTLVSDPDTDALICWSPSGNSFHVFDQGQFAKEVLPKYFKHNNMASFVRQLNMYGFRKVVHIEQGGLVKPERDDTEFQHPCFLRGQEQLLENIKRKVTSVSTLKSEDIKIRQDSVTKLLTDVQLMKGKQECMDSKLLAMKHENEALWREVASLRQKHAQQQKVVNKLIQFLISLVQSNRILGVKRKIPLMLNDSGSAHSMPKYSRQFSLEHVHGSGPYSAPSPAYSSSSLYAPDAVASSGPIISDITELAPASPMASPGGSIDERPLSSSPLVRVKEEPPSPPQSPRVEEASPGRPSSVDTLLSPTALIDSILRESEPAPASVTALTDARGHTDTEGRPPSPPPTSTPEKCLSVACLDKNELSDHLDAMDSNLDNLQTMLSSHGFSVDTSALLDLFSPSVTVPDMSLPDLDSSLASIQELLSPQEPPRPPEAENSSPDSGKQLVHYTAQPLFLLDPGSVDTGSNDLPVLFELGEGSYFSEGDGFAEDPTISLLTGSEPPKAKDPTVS
# Sequence of ETV1 (P50549 whole entry): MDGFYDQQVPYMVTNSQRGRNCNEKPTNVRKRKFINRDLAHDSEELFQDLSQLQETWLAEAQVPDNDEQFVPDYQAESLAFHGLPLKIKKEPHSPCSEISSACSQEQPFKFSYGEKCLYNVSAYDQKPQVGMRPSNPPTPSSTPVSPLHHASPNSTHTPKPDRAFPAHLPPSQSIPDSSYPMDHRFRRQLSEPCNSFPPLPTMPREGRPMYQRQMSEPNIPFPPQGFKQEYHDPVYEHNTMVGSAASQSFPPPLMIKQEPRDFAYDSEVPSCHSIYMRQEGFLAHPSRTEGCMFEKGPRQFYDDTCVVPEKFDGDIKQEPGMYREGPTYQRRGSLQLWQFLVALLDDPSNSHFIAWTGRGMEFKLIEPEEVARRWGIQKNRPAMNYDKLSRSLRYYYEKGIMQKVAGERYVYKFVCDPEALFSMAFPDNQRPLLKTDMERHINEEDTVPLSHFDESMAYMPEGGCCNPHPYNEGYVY
# Sequence of ELF4 (Q99607 whole entry): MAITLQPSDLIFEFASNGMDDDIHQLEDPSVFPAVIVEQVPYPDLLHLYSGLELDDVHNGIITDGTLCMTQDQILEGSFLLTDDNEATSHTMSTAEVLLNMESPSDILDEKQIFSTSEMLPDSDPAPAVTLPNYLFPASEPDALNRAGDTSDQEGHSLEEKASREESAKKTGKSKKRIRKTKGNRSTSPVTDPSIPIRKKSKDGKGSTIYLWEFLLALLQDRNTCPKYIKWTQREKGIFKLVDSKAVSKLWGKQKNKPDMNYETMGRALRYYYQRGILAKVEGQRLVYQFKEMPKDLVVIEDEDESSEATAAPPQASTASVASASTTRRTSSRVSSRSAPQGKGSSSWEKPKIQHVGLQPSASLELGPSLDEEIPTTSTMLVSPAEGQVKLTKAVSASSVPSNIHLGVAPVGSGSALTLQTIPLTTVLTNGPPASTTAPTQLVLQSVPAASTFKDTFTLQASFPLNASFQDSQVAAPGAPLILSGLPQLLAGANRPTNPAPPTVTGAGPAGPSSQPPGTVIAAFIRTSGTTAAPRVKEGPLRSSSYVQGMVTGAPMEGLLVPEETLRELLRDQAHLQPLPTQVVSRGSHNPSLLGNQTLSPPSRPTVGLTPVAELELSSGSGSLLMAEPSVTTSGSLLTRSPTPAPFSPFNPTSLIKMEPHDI
# Sequence of SPIB (Q01892 whole entry): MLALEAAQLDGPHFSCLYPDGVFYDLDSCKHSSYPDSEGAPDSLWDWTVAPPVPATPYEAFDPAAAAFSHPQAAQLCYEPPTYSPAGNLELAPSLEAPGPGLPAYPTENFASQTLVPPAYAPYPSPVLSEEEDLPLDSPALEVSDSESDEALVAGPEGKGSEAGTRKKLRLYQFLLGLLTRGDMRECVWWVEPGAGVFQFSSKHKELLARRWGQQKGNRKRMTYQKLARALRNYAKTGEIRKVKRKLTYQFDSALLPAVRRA
# Sequence of ETV5 (P41161 whole entry): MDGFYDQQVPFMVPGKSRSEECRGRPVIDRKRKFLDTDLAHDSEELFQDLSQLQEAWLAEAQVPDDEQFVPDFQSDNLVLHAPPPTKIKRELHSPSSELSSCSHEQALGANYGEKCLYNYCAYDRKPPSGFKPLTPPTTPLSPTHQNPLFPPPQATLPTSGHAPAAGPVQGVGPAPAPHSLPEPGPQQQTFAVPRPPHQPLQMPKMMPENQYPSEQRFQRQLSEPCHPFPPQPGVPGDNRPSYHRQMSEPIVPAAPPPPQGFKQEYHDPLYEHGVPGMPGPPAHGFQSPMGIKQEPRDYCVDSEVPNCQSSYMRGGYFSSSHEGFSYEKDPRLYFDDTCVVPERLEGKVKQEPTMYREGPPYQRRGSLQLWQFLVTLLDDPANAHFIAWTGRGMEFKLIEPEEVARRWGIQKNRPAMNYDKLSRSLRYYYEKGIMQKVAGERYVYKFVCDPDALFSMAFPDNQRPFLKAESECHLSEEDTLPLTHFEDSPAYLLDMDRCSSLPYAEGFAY
# Sequence of CRX (O43186 whole entry): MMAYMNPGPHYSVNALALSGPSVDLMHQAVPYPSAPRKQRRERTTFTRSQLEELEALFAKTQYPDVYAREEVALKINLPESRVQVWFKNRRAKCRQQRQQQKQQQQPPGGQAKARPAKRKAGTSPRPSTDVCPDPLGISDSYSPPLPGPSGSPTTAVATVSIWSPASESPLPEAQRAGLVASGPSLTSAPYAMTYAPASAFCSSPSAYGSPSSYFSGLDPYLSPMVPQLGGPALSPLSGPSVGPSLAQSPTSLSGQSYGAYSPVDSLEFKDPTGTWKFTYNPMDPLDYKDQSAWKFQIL
sequence,measurement,setting,value
TTCGTT,binding signal,[1],"1.33 fold enrichment (6-mer frequency, TF over GST control)"
same,binding signal,[2],"1.4 fold enrichment (6-mer frequency, TF over GST control)"
same,binding signal,[3],"1.33 fold enrichment (6-mer frequency, TF over GST control)"
same,binding signal,[4],"1.25 fold enrichment (6-mer frequency, TF over GST control)"
same,binding signal,[5],"1.32 fold enrichment (6-mer frequency, TF over GST control)"
same,binding signal,[6],"1.36 fold enrichment (6-mer frequency, TF over GST control)"
same,binding signal,[7],"1.29 fold enrichment (6-mer frequency, TF over GST control)"
same,binding signal,[8],"1.33 fold enrichment (6-mer frequency, TF over GST control)"
same,binding signal,[9],"1.24 fold enrichment (6-mer frequency, TF over GST control)"
same,binding signal,[10],"1.3 fold enrichment (6-mer frequency, TF over GST control)"
same,binding signal,[11],"1.4 fold enrichment (6-mer frequency, TF over GST control)"
same,binding signal,[12],"1.48 fold enrichment (6-mer frequency, TF over GST control)"
same,binding signal,[13],"1.32 fold enrichment (6-mer frequency, TF over GST control)"
same,binding signal,[14],"1.34 fold enrichment (6-mer frequency, TF over GST control)"
same,binding signal,[15],"1.37 fold enrichment (6-mer frequency, TF over GST control)"
same,binding signal,[16],"1.46 fold enrichment (6-mer frequency, TF over GST control)"
same,binding signal,[17],"1.38 fold enrichment (6-mer frequency, TF over GST control)"
same,binding signal,[18],"1.3 fold enrichment (6-mer frequency, TF over GST control)"
same,binding signal,[19],"1.39 fold enrichment (6-mer frequency, TF over GST control)"
